Common to all, as to assay: NCI-60 one-dose screen, 48 h (100 = growth as untreated, 0 = no growth, -100 = all killed)
Common to all, as to settings: 10 µM unless noted

For test [1], the system named is NCI-H23 lung.
The subject of test [2] is NCI-H322M lung.
The subject of test [3] is HOP-62 NSCLC.
Test [4] has as its system NCI-H460 lung.
Test [5] concerns HOP-92 NSCLC.
The subject of test [6] is NCI-H522 lung.
Test [7] relates to A549/ATCC NSCLC.
Test [8] relates to 786-0 renal.
Test [9] relates to COLO 205 colon.

Structures are written as SMILES. Compounds without any hit were thinned out: in the full panel of roughly 83,000, 20% have a hit.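 A percent growth of 40 corresponds to 60% growth inhibition; 0 means no net growth; -100 means all cells died. Active threshold: below 10.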 Unmarked numbers belong to inactive results. The source made the active and inactive calls.

For `COc1cc(C2C=C(C)N=C3SC=CN32)cc(OC)c1OC` (stereo not drawn), the growth in [1] is 108%; in test [2], 105%; in [3] it was 106%; in [4] it was 105%; in test [5], 91.6%; in test [6] it was 97.2%. Besides, the growth in test [7] was 107%; in test [8] it was 113%; in test [9] it was 113%.
Consider `COc1ccc(/C(=N/O)c2cc(OC)c(OC)c(OC)c2)c(OC)c1N`, for which the growth is 51.9% in test [1]; 48.4% in [2]; 33.7% in test [3]; 14.5% in test [4]; 53.2% in test [5]; 0.281% (active) in [6]. For the same compound, the values for the growth in test [7], in [8] and in test [9] were 45.6%, 30.6% and 20.2%, respectively.
For the compound `OCc1c(-c2ccccc2)nc2sccn12`, the growth was 81.9% in [1]; 105% in test [2]; 95.5% in [3]; 106% in [4]; -8.39% (active) in test [5]; 105% in [6]. For the same compound, the growth in test [7] was 101%; in test [8], 101%; in [9], 110%.
In the case of `Clc1ccc(/C=C/c2nc(N3CCOCC3)c3nc(Cl)c(Cl)cc3n2)cc1`, the growth in test [1] is 92.2%; in test [2], 111%; in test [3], 110%; in test [4] it was 105%; in test [5], 94.1%; in [6], 95.5%. Moreover, the growth in [7] is 107%; in test [8] it was 92.2%; in test [9], 102%.
For `COc1ccc(C2CC(=O)Nc3c2c(C)nn3-c2nc3ccccc3[nH]2)cc1OC` (stereo not drawn), the growth in test [1] was 48.7%; in test [2], 75.9%; in test [3], 67.8%; in test [4], 63.7%; in test [5], 89.3%; in test [6] it was 98.2%. In addition, the growth is 61.1% in [7], 87.5% in test [8] and 106% in test [9].
In the case of `CCCC1OC(c2ccc(C(C)C)cc2)OCC1CC` (stereo not drawn), the growth in test [1] is 98.8%; in test [2], 98%; in [3], 74%; in test [4] it was 123%; in test [5], 101%; in [6] it was 87.2%. Also, the growth in [7] is 75.8%; in [9] it was 99.6%.
Turning to `CCN(CC)CCSc1c2ccc(Cl)cc2nc2ccc(OC)cc12`, the growth in [1] was 87.1%; in test [2], 105%; in test [3], 75.9%; in test [4] it was 102%; in test [5], 82.3%; in [6], -24.9% (active). Further, the growth in test [8] was 67.6%; in test [9], 26.8%.
In the case of `CN(C)C/C=C/C(=O)Nc1cc2c(Nc3cccc(Cl)c3F)ncnc2cc1OCCOC(F)F`, the growth in [1] was 60.9%; in test [2], 7.68% (active); in test [3], 39.3%; in test [4], 67.4%; in [5], -29% (active); in test [6], -19.2% (active). In addition, the growth in test [7] is 25.2%; in [8], 18.5%; in test [9], 56.7%.
Regarding `CC(=O)Nc1ccc(S(=O)(=O)N2C(=O)CCC2C(=O)Nc2ccccc2)cc1` (stereo not drawn), the growth in test [1] was 38.5%; in test [2], 38%; in [3], 30.3%; in test [4] it was 15.1%; in test [5], -5.79% (active); in test [6], 27.5%. The results for the growth in [8] and in [9] were 26.2% and 12.1%, respectively.
For `O=C(c1c[nH]c2ccccc12)C(Sc1nc2ccccc2c(=O)[nH]1)c1ccccc1` (stereo not drawn), the growth in [1] was 116%; in test [2], 121%; in test [3], 89.6%; in [4], 110%; in [5], 91.7%; in [6], 93.7%. In addition, the values for the growth in test [7], in test [8] and in test [9] were 93.4%, 104% and 96.9%, respectively.
In the case of `O=C1Nc2ccc(Br)cc2C1=N/C=c1\[nH]c(=O)/c(=C/c2ccc(Cl)cc2)s1`, the growth in [1] was 97.8%; in test [2], 93.2%; in test [3], 84.1%; in [4] it was 101%; in test [5] it was 83.2%; in test [6] it was 89.3%. The growth in [7] was 85.3%; in [8], 90.6%; in test [9], 102%.
Take `O=S(=O)(NCCNc1cc(-c2cn(-c3ccccc3)nc2-c2ccccc2)ccn1)c1ccc(F)cc1`: the growth was 81.6% in [1]; 96.2% in test [2]; 98.8% in test [3]; 91.7% in [4]; 40.7% in test [5]; 82.9% in [6]. Also, the growth in test [7] is 77.6%; in test [8], 81.5%; in [9], 98.8%.
Regarding `COc1cc(/C=C/C(=O)c2ccc(NC(=O)CN3CCN(c4cc5c(cc4F)c(=O)c(C(=O)O)cn5C4CC4)CC3)cc2)cc(OC)c1OC`, the growth in [1] was -35.6% (active); in test [2] it was -7.05% (active); in [3] it was 4.38% (active); in test [4], -20% (active); in test [5], -1.75% (active); in [6], -71.5% (active). Moreover, the growth was -19.2% (active) in [7], -67.8% (active) in [8] and -12.8% (active) in test [9].
Turning to `COc1ccc(C(=O)c2cc(OC)c(OC)c(OC)c2)cc1/C=C/C(=O)c1ccc(OC)c(OC)c1`, the growth in test [1] was 32.2%; in test [2], 54.7%; in test [3], 58.6%; in [4], 18.4%; in test [5], 39.4%; in test [6], 3.99% (active). Besides, the growth in test [7] was 57.1%; in test [8] it was 55.9%; in [9], 31.3%.
In the case of `O=C(OCCCCOC(=O)n1cnc2ccccc21)n1cnc2ccccc21`, the growth in [1] was 99.7%; in [2], 105%; in [3] it was 98.3%; in test [4] it was 103%; in [5] it was 88.8%; in test [6], 91.3%. Also, the growth in test [7] is 92.5%; in [8], 105%; in [9], 103%.
For `COC1=CC(c2ccc[nH]2)=N/C1=C\c1[nH]c(C)c(C(=O)CCC(=O)Oc2ccc3c(c2)CCC2C3CC[C@]3(C)[C@@H](O)CC[C@@H]23)c1C` (stereo partly drawn), the growth is 18.4% in test [1]; 42.7% in test [2]; 12.4% in [3]; 1.58% (active) in test [4]; -45.2% (active) in test [5]; -58.9% (active) in test [6]. Further, the growth in test [7] was -10.9% (active); in [8] it was -46.3% (active); in test [9] it was 31.5%.
For the compound `O=C(CN1CCOCC1)Nc1ccc(-c2nc3ccccc3s2)cc1`, the growth was 99.5% in test [1]; 100% in test [2]; 106% in [3]; 99.7% in [4]; 83.3% in test [5]; 94.5% in test [6]. In addition, the growth was 93.8% in test [7], 101% in [8] and 115% in [9].
For `COc1ccc(/C=C/c2cc(N3CCOCC3)c3cc(F)c(F)cc3n2)cc1OC`, the growth in [1] was 42.3%; in [2], 30%; in [3], 63.9%; in [4] it was 25.2%; in test [5] it was 49.7%; in [6] it was 7.5% (active). Further, the growth in [7] was 44.6%; in test [8], 40.8%; in test [9] it was 11.8%.
With `CC[C@H](C)[C@@H]1NC(=O)[C@H]([C@@H](C)O)NC(=O)C(Cc2ccccc2)NC(=O)[C@@H]2CCCN2C(=O)C(C(C)C)NC(=O)C(Cc2ccccc2)NC(=O)CNC(=O)[C@@H]2CCCN2C1=O` (stereo partly drawn), the growth in test [1] was 82.5%; in test [2], 85.3%; in test [3], 76%; in [4], 55.7%; in test [5], -18.4% (active); in test [6], 55.5%. In addition, the growth is 56.6% in test [7], 39.9% in [8] and 79.7% in test [9].
`O=S(=O)(NCCNc1cc(-c2cn(-c3ccccc3)nc2-c2ccccc2)ccn1)c1cccc2ccccc12`: the growth was 49.8% in test [1]; 68.7% in test [2]; 68.2% in test [3]; 44.4% in [4]; 2.24% (active) in test [5]; 78.9% in test [6]. Further, the growth in [7] is 42.3%; in test [8], 49.7%; in test [9], 8.28% (active).
Turning to `C#CCN1C(=O)/C(=c2\sc3n(c2=O)C2C(NN=3)N(CC)C(=O)N2CC)c2ccccc21` (stereo not drawn), the growth in test [1] was 18.5%; in [2] it was 44.3%; in test [3], -4.91% (active); in test [4], 5.2% (active); in [5], 58.1%; in [6], 25%. In addition, the results for the growth in [7], in test [8] and in test [9] were 23.3%, 12% and -12.2% (active), respectively.
Take `COc1cccc(/C=C/C(=O)c2sc(Nc3ccc(O)cc3)nc2C)c1`: the growth in test [1] was 92.3%; in [2], 93.5%; in [3], 107%; in test [4], 105%; in [5] it was 107%; in test [6], 24.9%. The growth was 88.2% in [7], 80.2% in [8] and 115% in test [9].
`COc1cccc(-n2cc(-c3nc(Cl)c4ccccc4n3)nn2)c1`: the growth is 100% in test [1]; 102% in test [2]; 125% in [3]; 107% in test [4]; 101% in test [5]; 83.2% in [6]. Also, the growth in test [7] is 92.7%; in test [8], 97.8%; in [9] it was 98.8%.
As for `COc1cc2nc(N3CCC[C@@H](NC4=CC(=O)c5ccccc5C4=O)C3)nc(N)c2cc1OC`, the growth in test [1] is 87.2%; in test [2], -65.3% (active); in test [3], 94.5%; in test [4], -72.9% (active); in test [5], 84.8%; in [6], 94.3%. For the same compound, the growth is -74.6% (active) in test [7], 94.7% in [8] and -71.8% (active) in test [9].
As for `COc1cc2nc(Cl)nc(NCCO)c2cc1OC`, the growth in [1] was 108%; in test [2] it was 105%; in test [3], 114%; in [4] it was 95.7%; in test [5], 95.6%; in test [6], 100%. Further, the growth was 97.7% in test [7], 111% in test [8] and 125% in test [9].
For `CCC1CCc2nc3sc(C(=O)Nc4cccc(C)c4)c(N)c3cc2C1` (stereo not drawn), the growth was 101% in test [1]; 94.8% in [2]; 87% in test [3]; 88.1% in [4]; 55.2% in [5]; 71.5% in test [6]. In addition, the results for the growth in test [7], in test [8] and in test [9] were 77.3%, 94.9% and 93%, respectively.
With `FC(F)(F)c1cccc(-n2nnc3cnc(Nc4ccc(N5CCCCC5)cc4)nc32)c1`, the growth is 66.5% in [1]; 90.7% in test [2]; 98.1% in [3]; 12.6% in [4]; 110% in test [5]; 2.95% (active) in test [6]. Further, the growth in test [7] was 20.9%; in test [8], 25.3%; in test [9], 77.2%.
Take `COc1ccc(/C=C/C(=O)c2ccc(B(O)O)cc2)cc1O`: the growth in test [1] was 88%; in [2], 96.3%; in [3] it was 89.8%; in [4] it was 73.2%; in test [5], 52.4%; in test [6], 85.6%. Moreover, the growth was 66.3% in [7], 84.9% in [8] and 101% in test [9].
On to `Cc1ccc(Cn2c(-c3cccs3)nc3ccccc32)cc1`, for which the growth was 96.2% in test [1]; 92% in test [2]; 105% in test [3]; 88% in [4]; 72.5% in test [5]; 85.1% in [6]. The growth in test [7] is 74.2%; in test [8], 99%; in [9], 110%.

The values above are taken from PubChem BioAssay (NCI).
